Assay [1] is described as follows: Nuclear factor erythroid 2-related factor 2/antioxidant responsive element (Nrf2/ARE) small molecule agonists: qHTS cell viability counter screen in human keratinocytes (AID 1919968; active = well fitted curve in the direction sought with a large enough effect in the repeat runs; an effect the other way counts as inactive or inconclusive; note: nearly all actives have a fitted effect of over 55% in size). The procedure, abridged: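 Seed 1,500 KeratinoSens cells per well, then incubate 5 h at 37 C/5% CO2. Add compounds in DMSO and incubate 23 h. Add CellTiter-Fluor, wait 1 h and read fluorescence.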
On the technique in general: Quantitative high-throughput screening tests each substance at several concentrations.

A short description of assay [2]: Nuclear factor erythroid 2-related factor 2/antioxidant responsive element (Nrf2/ARE) small molecule agonists: luciferase reporter gene qHTS assay in human keratinocytes (AID 1919969; note: nearly all actives have a fitted effect of over 35% in size). (In general: In a reporter assay the amount or activity of a reporter protein is the signal.)
Assay [3] concerns the target Gonadotropin-releasing hormone receptor (Homo sapiens) (UniProt P30968). Put plainly: Human gonadotropin-releasing hormone receptor (GnRHR) small molecule agonists, calcium flux assay in GnRHR-HEK293 cells (AID 1920063). Note: nearly all actives have a fitted effect of over 35% in size. The procedure, abridged: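 Cells: HEK293 stably expressing human GnRHR. Steps: overnight (18 h) culture, 1 h calcium dye loading at 37 C, compound addition, kinetic fluorescence read at 480/540 nm. Each compound tested at 15 concentrations in triplicate.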
(Calcium flux is commonly read through the fluorescence of an indicator in the cells.)

Assay [4] concerns the target KiSS-1 receptor (Homo sapiens) (UniProt Q969F8). The experiment in a line: Human kisspeptin (KISS1R) small molecule agonists, calcium flux assay in KISS1R-HEK293 cells (AID 1920064; active = well fitted curve in the direction sought with a large enough effect in the repeat runs; an effect the other way counts as inactive or inconclusive). The procedure, abridged:
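Cells plated and incubated 18 h; dye added, 1 h at 37 C; compounds in DMSO pinned in; signal read at 480/540 nm every second for 3 min. Each compound tested at 15 concentrations in triplicate.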

A short description of assay [5]: G protein-coupled receptor (GPCR) small molecule agonists, calcium flux assay: HEK293 wild type cell line counter screen (AID 1920065). An outline of the steps: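 Counter-screen of the Tox21 10K library for non-specific calcium release: dye-loaded cells received compounds in DMSO and were monitored by kinetic fluorescence (480/540 nm, 3 min). Fifteen concentrations, run in triplicate.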

Assay [6] in a line: p53 small molecule agonists, cell-based qHTS assay with human liver microsomes (AID 1963577).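 Note: p53 response element beta-lactamase reporter cells with liver microsomes plus NADPH.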 An outline of the steps: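 Reporter activation was measured by LiveBLAzer fluorescence intensity in p53RE-bla cells, which had been exposed to compounds for 16 h at 37 C alongside 0.5 mg/mL human liver microsomes and 0.5 mg/mL NADPH (final concentrations).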
Assay [7] is described as follows: p53 small molecule agonists, cell-based qHTS assay with rat liver microsomes (AID 1963578). An outline of the steps: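 Compound in DMSO added to p53RE-bla cells 5 h post-plating; rat microsomes/NADPH 0.5 mg/mL final; 16 h, 37 C; LiveBLAzer 2 h RT.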
Assay [8] can be described thus: p53 small molecule agonists, cell-based qHTS assay with human liver microsomes: qHTS cell viability counter screen (AID 1963579). Note: nearly all actives have a fitted effect of over 45% in size. The procedure, abridged:
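HLM-supplemented (0.5 mg/mL final) and NADPH-supplemented (0.5 mg/mL final) p53RE-bla cultures, 4,000 cells per well, were dosed with compounds in DMSO for 16 h at 37 C; luminescent ATP detection (CellTiter-Glo, 30 min, room temperature) quantified surviving cells.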

The nature of assay [9]: p53 small molecule agonists, cell-based qHTS assay with rat liver microsomes: qHTS cell viability counter screen (AID 1963580). Note: nearly all actives have a fitted effect of over 45% in size. The procedure, abridged: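 Viability is assessed in parallel with the p53 reporter read: HCT-116 p53RE-bla cells receive compounds plus rat microsomes and NADPH (0.5 mg/mL final apiece), incubate 16 h at 37 C, and then CellTiter-Glo luminescence is recorded.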

Assay [10] in a line: p53 small molecule agonists, cell-based qHTS assay: qHTS cell viability counter screen (AID 1963581). Note: nearly all actives have a fitted effect of over 45% in size. An outline of the steps:
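Cells: HCT-116 with p53 response element-driven beta-lactamase. Treatment: 16 h, 37 C, compounds in DMSO. Read: CellTiter-Glo luminescence after 30 min RT.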

Assay [11] in a line: p53 small molecule agonists, cell-based qHTS assay (AID 1963582; active = well fitted activation curve with a large enough effect in the signal ratio in the repeat runs, not every such curve was filed as active; the % refers to the signal ratio). The procedure, abridged: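 Quantitative HTS in p53RE-bla cells: after a 5 h settling period, compounds delivered in DMSO were left on cells for 16 h at 37 C, and reporter induction was measured as fluorescence following 2 h substrate loading.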
Assay [12] in a line: cAMP Responsive Elements (CRE) small molecule agonists, cell-based qHTS assay (AID 1963590). The procedure, abridged: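 Agonist mode qHTS in CRE-bla HEK 293T cells: compounds dosed from DMSO for 3 h at 37 C/5% CO2, followed by LiveBLAzer B/G FRET substrate for 2 h at room temperature.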
A short description of assay [13]: cAMP Responsive Elements (CRE) small molecule antagonists, cell-based qHTS assay (AID 1963591; active = well fitted inhibition curve with a large enough effect in the signal ratio in the repeat runs, not every such curve was filed as active; the % refers to the signal ratio). An outline of the steps: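 Antagonist mode: test compounds are co-incubated with the adenylyl cyclase activator NKH477 (0.25 uM final) on CRE-bla HEK293T cells for 3 h at 37 °C, followed by LiveBLAzer substrate loading.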
Assay [14] deals with Beta-2 adrenergic receptor (Homo sapiens) (UniProt P07550). Put plainly: Adrenergic beta2 receptor (ADRB2) small molecule antagonists, cell-based qHTS assay (AID 1963592). Note: series mostly up to about 92 µM; nearly all actives have a fitted effect of over 50% in size. The procedure, abridged:
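Cells (CHO, stable ADRB2 overexpression) incubated 18-20hr at 37C; compounds added from DMSO; agonist mix (1nM isoproterenol, 100uM IBMX, 25uM Ro-20-1724) added; 0.5hr RT; d2-cAMP and anti-cAMP-cryptate added; 1hr RT; 665/615 nm read.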

The target of assay [15] is D(2) dopamine receptor (Homo sapiens) (UniProt P14416). The experiment in a line: Dopamine D2 receptor (DRD2) small molecule agonists, cell-based qHTS assay (AID 1963594). Note: nearly all actives have a fitted effect of over 35% in size. The procedure, abridged: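 HEK293 cells stably expressing human DRD2, pre-treated with PDE inhibitor Ro20-1724 (0.1 mM final) and compound 10 min at room temperature, then stimulated with NKH477 (200nM […]) for 30 min. cAMP read by HTRF (665/620 nm).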

For assay [16] the target is unchanged. Put plainly: Dopamine D2 receptor (DRD2) small molecule antagonists, cell-based qHTS assay (AID 1963595; active = well fitted inhibition curve with a large enough effect in the signal ratio in the repeat runs, with a control signal flat; the % refers to the signal ratio; note: potency is the fitted concentration of half-maximal effect). An outline of the steps: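 Antagonist mode in DRD2-HEK293 cells: after compound addition with 0.1 mM Ro20-1724, cells received quinpirole (12 nM) and NKH477 (200 nM) for 30 min at room temperature; HTRF cAMP read after 1 h detection.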
The target in assay [17] is Muscarinic acetylcholine receptor M1 (Homo sapiens) (UniProt P11229). The experiment in a line: Cholinergic receptor muscarinic 1 (CHRM1) small molecule agonists, cell-based qHTS assay (AID 1963589). Note: nearly all actives have a fitted effect of over 35% in size. An outline of the steps: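 Agonist-mode qHTS in CHO cells stably carrying human muscarinic M1. Intracellular calcium is tracked by fluorescence every second after compound transfer; each compound runs at 15 concentrations in three independent runs.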

Assay [18] deals with Beta-2 adrenergic receptor (Homo sapiens) (UniProt P07550). The experiment in a line: Adrenergic beta2 receptor (ADRB2) small molecule agonists, cell-based qHTS assay (AID 1963593).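 Note: CHO cells stably overexpressing human ADRB2.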 An outline of the steps: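 CHO cells stably over-expressing ADRB2 were plated overnight at 37C, then dosed with compounds plus a stimulation mix containing 100uM IBMX and 25uM Ro-20-1724 for 0.5hr at room temperature. cAMP was measured by HTRF competition, 1hr.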

The values that follow come from PubChem BioAssay (Tox21).

SMILES strings stand for the structures. A number with no mark means an inactive call. Results filed as inconclusive are left out. The source made the active and inactive calls. Unless noted, calls come from the whole dose curve.

KiSS-1 receptor (Homo sapiens), sequence (Q969F8 whole entry, looked up): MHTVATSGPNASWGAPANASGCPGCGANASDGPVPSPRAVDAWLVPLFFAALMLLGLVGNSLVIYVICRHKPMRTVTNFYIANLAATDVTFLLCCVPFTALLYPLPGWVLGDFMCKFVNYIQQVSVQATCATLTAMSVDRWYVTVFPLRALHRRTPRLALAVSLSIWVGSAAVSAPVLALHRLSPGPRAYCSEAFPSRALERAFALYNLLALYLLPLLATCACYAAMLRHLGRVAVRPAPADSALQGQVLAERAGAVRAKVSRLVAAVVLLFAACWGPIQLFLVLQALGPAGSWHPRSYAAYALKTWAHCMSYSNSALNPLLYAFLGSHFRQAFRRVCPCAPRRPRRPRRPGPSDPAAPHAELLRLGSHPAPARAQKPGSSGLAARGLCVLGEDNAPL
D(2) dopamine receptor (Homo sapiens), sequence (P14416 whole entry, looked up): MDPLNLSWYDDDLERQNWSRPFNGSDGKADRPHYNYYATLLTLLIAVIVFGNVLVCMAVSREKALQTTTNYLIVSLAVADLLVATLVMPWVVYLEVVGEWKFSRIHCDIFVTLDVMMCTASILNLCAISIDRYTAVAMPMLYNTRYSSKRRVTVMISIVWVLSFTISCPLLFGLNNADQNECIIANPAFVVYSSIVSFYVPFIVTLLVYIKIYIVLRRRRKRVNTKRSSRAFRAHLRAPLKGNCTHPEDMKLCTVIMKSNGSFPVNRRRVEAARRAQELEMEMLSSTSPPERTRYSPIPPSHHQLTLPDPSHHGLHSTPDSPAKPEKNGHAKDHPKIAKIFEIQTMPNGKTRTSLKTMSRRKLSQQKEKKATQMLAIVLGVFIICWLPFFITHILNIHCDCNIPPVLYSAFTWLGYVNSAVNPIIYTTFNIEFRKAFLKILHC
Gonadotropin-releasing hormone receptor (Homo sapiens), sequence (P30968 whole entry, looked up): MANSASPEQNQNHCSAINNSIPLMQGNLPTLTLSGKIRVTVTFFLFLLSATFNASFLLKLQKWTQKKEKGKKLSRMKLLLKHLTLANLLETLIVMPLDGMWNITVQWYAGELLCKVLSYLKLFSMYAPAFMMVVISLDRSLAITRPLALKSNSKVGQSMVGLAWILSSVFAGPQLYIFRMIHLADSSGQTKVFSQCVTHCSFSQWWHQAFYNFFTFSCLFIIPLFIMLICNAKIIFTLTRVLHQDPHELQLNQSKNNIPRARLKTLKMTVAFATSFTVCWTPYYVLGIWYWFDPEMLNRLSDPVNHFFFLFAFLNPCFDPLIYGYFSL
Beta-2 adrenergic receptor (Homo sapiens), sequence (P07550 whole entry, looked up): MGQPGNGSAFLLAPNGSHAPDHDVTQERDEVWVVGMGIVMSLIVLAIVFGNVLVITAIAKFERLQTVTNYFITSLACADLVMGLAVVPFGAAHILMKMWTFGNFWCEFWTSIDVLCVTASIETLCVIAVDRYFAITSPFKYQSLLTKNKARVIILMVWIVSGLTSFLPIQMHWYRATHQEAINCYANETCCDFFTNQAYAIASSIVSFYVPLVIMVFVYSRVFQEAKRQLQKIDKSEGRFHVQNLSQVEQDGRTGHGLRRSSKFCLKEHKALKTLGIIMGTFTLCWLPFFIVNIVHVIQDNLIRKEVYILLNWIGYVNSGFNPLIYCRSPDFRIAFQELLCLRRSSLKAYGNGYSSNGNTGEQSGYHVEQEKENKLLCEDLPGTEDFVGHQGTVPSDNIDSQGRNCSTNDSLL
Muscarinic acetylcholine receptor M1 (Homo sapiens), sequence (P11229 whole entry, looked up): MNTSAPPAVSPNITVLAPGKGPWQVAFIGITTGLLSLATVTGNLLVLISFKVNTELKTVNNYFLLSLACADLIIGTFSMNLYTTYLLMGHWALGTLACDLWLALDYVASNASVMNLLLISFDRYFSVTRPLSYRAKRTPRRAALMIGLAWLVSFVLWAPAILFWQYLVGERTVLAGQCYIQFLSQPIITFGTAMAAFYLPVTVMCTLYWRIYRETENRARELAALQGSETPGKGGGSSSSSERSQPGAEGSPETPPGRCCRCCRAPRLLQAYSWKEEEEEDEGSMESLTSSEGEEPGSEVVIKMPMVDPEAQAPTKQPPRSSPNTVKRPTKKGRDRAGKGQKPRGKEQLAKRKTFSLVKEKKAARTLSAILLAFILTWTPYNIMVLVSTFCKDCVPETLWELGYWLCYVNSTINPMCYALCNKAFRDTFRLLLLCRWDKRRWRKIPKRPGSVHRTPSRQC

On to `CCOc1cc(N)c(Cl)cc1C(=O)NCC1CN(Cc2ccc(F)cc2)CCO1` (centres undefined), for which the Potency result in assay [1], in [2], in assay [3], in assay [6], in [7] and in [8] was “inactive” in each case. Besides, the Potency entry in [9], in [10], in [11], in assay [12], in [13] and in [14] was “inactive” throughout. Besides, the Potency entry in assay [15] and in [16] was “inactive” each time. In addition, the outcome in [4] and in [5] was inactive.
In the case of `Cc1cc(C)c(O)c(C(C)(C)C)c1`, the Potency entry in assay [1], in assay [2], in assay [3], in assay [6], in assay [7] and in assay [8] was “inactive” in each case. Further, the Potency result in assay [9], in [10], in assay [11], in assay [17], in [13] and in [14] was “inactive” in each case. The Potency entry in assay [18], in [15] and in [16] was “inactive” in each case. The outcome in assay [4] and in assay [5] was inactive.
Turning to `CCN(CC)CCNC(=O)c1cc(Cl)c(N)cc1OC`, the Potency entry in assay [1], in assay [2], in [3], in [6], in assay [7] and in [8] was “inactive” each time. For the same compound, the Potency result in assay [9], in assay [10], in assay [11], in [12], in assay [13] and in assay [14] was “inactive” in each case. For the same compound, the Potency entry in assay [15] was “inactive”. The result in assay [4] and in assay [5] was inactive. The Potency in assay [16] was 1.68 µM (active).
Take `CCOC(=O)c1ncn2c1CN(C)C(=O)c1cc(F)ccc1-2`: the Potency entry in [1], in assay [2], in assay [3], in assay [6], in [7] and in assay [8] was “inactive” throughout. For the same compound, the Potency result in assay [9], in assay [10], in assay [11], in assay [12], in assay [13] and in assay [14] was “inactive” each time. The Potency result in [18], in assay [15] and in assay [16] was “inactive” each time. The result in assay [4] and in assay [5] was inactive.
`CC12CCC(CC1=O)C2(C)C` (centres undefined): the Potency result in assay [1], in assay [2], in [3], in [6], in [7] and in assay [8] was “inactive” in each case. Further, the Potency entry in [9], in assay [10], in assay [11], in [12], in [13] and in [14] was “inactive” in each case. For the same compound, the Potency entry in assay [15] and in assay [16] was “inactive” each time. Further, the result in assay [4] and in assay [5] was inactive.
For the compound `Cc1cc(C(C)(C)C)c(O)c(C)c1CC1=NCCN1`, the Potency result in assay [1], in [2], in assay [3], in [6], in [7] and in [8] was “inactive” each time. In addition, the Potency entry in assay [9], in [10], in [11], in assay [12], in assay [13] and in [14] was “inactive” in each case. Further, the Potency result in [18] and in assay [16] was “inactive” throughout. Moreover, the outcome in assay [4] and in assay [5] was inactive.
`NC12CC3CC(CC(C3)C1)C2`: the Potency result in assay [1], in [2], in [3], in [6], in assay [7] and in assay [8] was “inactive” in each case. The Potency entry in assay [9], in assay [10], in assay [11], in assay [12], in [13] and in assay [14] was “inactive” in each case. The Potency entry in [18] and in assay [16] was “inactive” in each case. Besides, the result in assay [4] and in [5] was inactive.
